Experimental findings from PubChem BioAssay AID1039 (National Center for Advancing Translational Sciences (NCATS), 2008) are described below.

The assay can be described thus: Normal 2 Cell Viability Secondary Assay for qHTS Assay for Epigenetic Modulators. To be noted: Normal 2 bronchial epithelial viability, MTS, 4 days. The source says:
NIH Molecular Libraries Screening Centers Network [MLSCN] NIH Chemical Genomics Center [NCGC] MLSCN Grant: 1 X01 MH079860-01 Assay Provider: Elisabeth D. Martinez, University of Texas SW Medical Center NCGC Assay Overview: This secondary assay characterizes selected actives identified in the qHTS of the Locus Derepression (LDR) assay (PubChem AID 597). The LDR assay detects the derepression of a GFP reporter that is stably integrated in a region of the genome of murine c127i mammary cells that is presumably silenced. Compounds that cause derepression of the locus to express GFP are identified by enumerating GFP positive cells using a laser-scanning microplate cytometer. […] Normal 2 cell viability was measured using Cell Titer 96 AQueous One (Promega), an assay which detects the ability of metabolically active cells to reduce a tetrazolium salt substrate (MTS), into a soluble formazan product that can be measured by colorimetry.
NCGC Assay Protocol Summary Normal 2 cells were plated in 96-well flat bottom tissue culture dishes (Corning) and grown overnight at 37 C and 5% CO2, then treated with compounds, incubated 4 days, and assayed for viability using the Cell Titer 96 AQueous One kit (Promega) according to the manufacturer's protocol. Absorbance at 490 nm and 650 nm (reference) was measured by a Spectra Max (Molecular Devices). […]

The source made the active and inactive calls. Calls come from the whole dose curve.

Regarding `CN1CSC(=S)N(C)C1`, the result was inactive.
